In the library only some 19% were active in any assay of this set; here they are far more common.
TGFb inhibitor: inhibitors of TGF-b signaling; HepG2 CAGA-GFP TGF-b/SMAD3 reporter, GFP fluorescence, 18 h; TGF-beta stimulated, 500 pg/mL final; Potency, µM (series often up to 46.1 µM), inactives show top-dose activity, negative = inhibition, hits mostly inhibitors; AID 588855; 1.2% of 410,000 active; also: potency is read from the fitted curve at half-maximal effect; % is scaled to controls: 0 for no effect and ±100 for the full control effect; nearly all actives have a fitted effect of over 65% in size
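HEPG2 CAGA-GFP cells (1000/well, DMEM with 1% FBS) were pre-incubated 2 h at 37 degrees C, given compound by pin tool, then stimulated with TGF-beta at 500 pg/mL final for 18 h before per-cell GFP fluorescence imaging.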
TDP1 inh: blocks human tyrosyl-DNA phosphodiesterase 1; Q9NUW8; recombinant TDP1, AlphaScreen DNA substrate cleavage; Potency, µM (titrated, usually from 130 µM), without a hit: at the top dose activity change, negative = inhibition, actives largely listed as inhibitors; 0.28% of 350,000 active; AID 485290; also: potency is read from the fitted curve at half-maximal effect; % is scaled to controls: 0 for no effect and ±100 for the full control effect; nearly all actives have a fitted effect of over 40% in size
Target sequence (Q9NUW8 whole entry, looked up): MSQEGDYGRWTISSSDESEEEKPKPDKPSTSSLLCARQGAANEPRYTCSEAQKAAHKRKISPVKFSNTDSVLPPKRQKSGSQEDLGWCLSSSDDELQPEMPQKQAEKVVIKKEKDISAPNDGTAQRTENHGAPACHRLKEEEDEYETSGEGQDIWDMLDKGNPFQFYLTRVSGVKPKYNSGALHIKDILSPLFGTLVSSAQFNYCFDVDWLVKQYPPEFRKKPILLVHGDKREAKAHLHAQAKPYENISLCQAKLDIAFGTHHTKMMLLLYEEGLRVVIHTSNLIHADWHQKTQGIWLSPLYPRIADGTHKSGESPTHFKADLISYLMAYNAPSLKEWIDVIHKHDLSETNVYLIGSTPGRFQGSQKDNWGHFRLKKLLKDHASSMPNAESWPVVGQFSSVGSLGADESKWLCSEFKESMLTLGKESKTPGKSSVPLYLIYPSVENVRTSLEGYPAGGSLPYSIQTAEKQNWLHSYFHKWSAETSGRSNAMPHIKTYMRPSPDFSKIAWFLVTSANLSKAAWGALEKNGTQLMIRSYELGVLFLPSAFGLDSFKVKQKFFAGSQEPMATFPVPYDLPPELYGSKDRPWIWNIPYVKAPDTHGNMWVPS
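Compounds were preincubated with Tdp1 (1 nM final) for 15 min at room temperature before substrate (15 nM final) started a 5 min reaction; beads (10 ug/ml final) were then added for 10 min before AlphaScreen detection.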
IL-1B inflam inh: inflammasome signaling inhibition, IL-1 beta readout; 4.7% of 360,000 active; activity change, % at 57.5 µM; AID 743279; THP-1 LPS/ATP IL-1B secretion, AlphaLISA, 16 h; active compounds read low; in the data active = activity change below about -50%; inconclusive = mostly about -30% to -49%; also: % is scaled to controls: 0 for no effect and ±100 for the full control effect
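THP-1 cells pretreated 1 hr with compounds (up to 57.5 uM final), then stimulated with LPS (250 ng/mL final) plus ATP (1.25 mM final); secreted IL-1B measured by AlphaLISA after 16 hr, decreased signal indicating inhibition.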
DT40 TDP1 CPT: growth inhibition of DT40 Tdp1-/-;hTDP1 cells with camptothecin (screen for TDP1 inhibitors). chicken DT40 Tdp1-/-;hTDP1 cells + 20 nM CPT, ATP luminescence, 48 h. Potency, µM (titrated, usually from 46.2 µM), for the others: at the highest dose activity change, negative = growth inhibition, hits mostly inhibitors. 12% of 420,000 active; also: potency is read from the fitted curve at half-maximal effect; % is scaled to controls: 0 for no effect and ±100 for the full control effect; nearly all actives have a fitted effect of over 55% in size
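Chicken DT40 Tdp1-/- cells stably complemented with human TDP1 were seeded at 400 cells/well in medium containing 20 nM camptothecin, exposed to pin-transferred compounds, and grown at 37 °C for at least 48 hr. Viability was read as ATP luminescence.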
HepG2 tox: kills HepG2 cells in TGF-b inhibitor counter-screen. HepG2 CAGA-GFP viability, ATP luminescence, 18 h. Potency, µM (series often up to 46.1 µM), for the others: top-dose activity change, negative = cytotoxicity, actives largely listed as cytotoxic. 0.76% of 410,000 active. AID 588856; also: potency is read from the fitted curve at half-maximal effect
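CellTiter-Glo luminescence gave cytotoxicity after 18 hours at 37 degrees C. The cells were HepG2 CAGA-GFP in 1% FBS DMEM, stimulated with 500 pg/mL TGF-beta after compound addition. %Activity was normalised to no-cell wells (complete cell-killing) and DMSO (no toxicity), and curves were fitted and classified.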
DT40 TDP1 no CPT: qHTS for Inhibitors of human tyrosyl-DNA phosphodiesterase 1 (TDP1): qHTS in cells in absence of CPT; AID 686978, 2013; DT40 Tdp1-/- hTDP1 cells, no CPT, ATP luminescence, 48 h; Potency, µM (series often up to 46.2 µM), for the others: at the top dose activity change, negative = growth inhibition, actives largely listed as inhibitors; 15% of 420,000 active; also: potency is read from the fitted curve at half-maximal effect; % is scaled to controls: 0 for no effect and ±100 for the full control effect; nearly all actives have a fitted effect of over 55% in size
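Cells were dispensed at 400 per well, compounds added by pin tool, plates incubated ≥48 hr at 37 °C, then CellTiter-Glo added for 30 min at room temperature before luminescence reading. Line: DT40 Tdp1-/- complemented with hTDP1; camptothecin omitted.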
Starred values were filed as active, the others as inactive; [ ] = remark or other dose. Unless noted, calls follow the shape of the dose curve; as a rule, active = well fitted curve in the direction sought with a large enough effect; inconclusive = small, poorly fitted or top-dose-only effect, or another doubt; inactive = no such curve, though single readings can be large; an effect the other way counts as inactive or inconclusive.

For CS(=O)(=O)c1ccc2nc(NC(=O)CCS(=O)(=O)c3ccccc3)sc2c1 the results were TGFb inhibitor inconclusive, TDP1 inh 9%, IL-1B inflam inh -93*, DT40 TDP1 CPT 5.2µM*, HepG2 tox 7.1µM* and DT40 TDP1 no CPT 5.2µM*.
For O=C(O)c1ccccc1NS(=O)(=O)c1cccc(C(F)(F)F)c1 the results were TGFb inhibitor 5%, TDP1 inh 3%, IL-1B inflam inh 2, DT40 TDP1 CPT 2%, HepG2 tox -21% and DT40 TDP1 no CPT -17%.
CCOC(=O)c1ccccc1NC(=O)Cn1cc(C(=O)c2cccc(OC)c2)c(=O)c2ccc(C)nc21 was read as TGFb inhibitor 2%, TDP1 inh 8%, DT40 TDP1 CPT -5%, HepG2 tox -46% and DT40 TDP1 no CPT 1%.
Screening Cc1nn(-c2ccccc2)c(N)c1-c1ccccc1 returned TGFb inhibitor -10%, TDP1 inh 3%, IL-1B inflam inh -3, DT40 TDP1 CPT 3%, HepG2 tox -1% and DT40 TDP1 no CPT 11%.
Screening CC1(C)CC(=O)C=C(c2ccc(-c3cnc4ccccc4c3)cc2)C1=O returned TGFb inhibitor -6%, IL-1B inflam inh -4, DT40 TDP1 CPT inconclusive, HepG2 tox -23% and DT40 TDP1 no CPT 23µM*.
For O=C(N/N=C/c1cccnc1)c1cc(-c2cccs2)nc2ccccc12 the results were TGFb inhibitor -10%, TDP1 inh 2%, IL-1B inflam inh 30, DT40 TDP1 CPT inconclusive, HepG2 tox -45% and DT40 TDP1 no CPT 16µM*.
For CCN(c1ccccc1)S(=O)(=O)c1ccc(C(=O)N2CCN(c3ccccc3)CC2)cc1 the results were TGFb inhibitor inconclusive, TDP1 inh 2%, IL-1B inflam inh 0, DT40 TDP1 CPT inconclusive, HepG2 tox -16% and DT40 TDP1 no CPT 21µM*.
`C=CCn1c(-c2ccccc2)nc2nc3ccccc3nc21` gave TGFb inhibitor -20%, TDP1 inh -6%, IL-1B inflam inh -7, DT40 TDP1 CPT 18µM*, HepG2 tox 2% and DT40 TDP1 no CPT 18µM*.
COc1ccc(CCCC(=O)N/N=C/c2cccc(OC)c2O)cc1C was read as TGFb inhibitor inconclusive, TDP1 inh -3%, IL-1B inflam inh 73, DT40 TDP1 CPT 1.8µM*, HepG2 tox -15% and DT40 TDP1 no CPT 1.6µM*.
For CC1Cc2cc(S(=O)(=O)N3CCC(C(=O)N4CCCCC4)CC3)ccc2N1C(=O)C1CC1 (stereo not drawn) the results were TGFb inhibitor -1%, TDP1 inh 3%, IL-1B inflam inh 1, DT40 TDP1 CPT inconclusive, HepG2 tox -7% and DT40 TDP1 no CPT -17%.
Screening O=C(N/N=C/c1ccc[nH]1)c1cccc([N+](=O)[O-])c1 returned TGFb inhibitor 17%, TDP1 inh 1%, IL-1B inflam inh -8, DT40 TDP1 CPT 12%, HepG2 tox 0% and DT40 TDP1 no CPT 3%.
Screening Cc1ccc(C(=O)NCCc2nnc3n2CCN(C(=O)c2ccnc(Cl)c2)CC3)cc1 returned DT40 TDP1 CPT 13% and DT40 TDP1 no CPT 1%.
`COc1ccc(N(Cc2nnc3n2CCCCC3)C(=O)Nc2cccc(C)c2)cc1Cl` gave TGFb inhibitor 15%, TDP1 inh 3%, DT40 TDP1 CPT 0%, HepG2 tox -6% and DT40 TDP1 no CPT 10%.
COc1cc(NC(=O)c2cc([N+](=O)[O-])ccc2NC(=O)CNC2CCCCC2C)cc(OC)c1 (stereo not drawn) was read as TGFb inhibitor -3%, IL-1B inflam inh -19, DT40 TDP1 CPT inconclusive, HepG2 tox 2% and DT40 TDP1 no CPT inconclusive.
